{"source": "PubChem BioAssay (NCI)", "note": "This is part of a sample that, as a whole, favours compounds with a hit. Of some 83,000 tested, about 20% had one in any assay.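 Each cell line was grown in a 96-well plate and treated with one concentration of compound for 48 hours. Values below 10 were considered active.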 Values without a mark were called inactive. Activity calls are given as the source filed them."}
{"tested_on": "MOLT-4 leukemia", "test": "NCI-60 one-dose screen, 48 h (100 = growth as untreated, 0 = no growth, -100 = all killed)", "conditions": "10 µM unless noted"}
{"smiles": "O=C(/C=C/CN1CCOCC1)Nc1cc2c(Nc3cccc(Cl)c3F)ncnc2cc1OCCOC(F)F", "growth": "77.3%"}
{"smiles": "Cc1oc2nc[nH]c(=O)c2c1C(=O)/C=C/c1ccc(Cl)cc1", "growth": "40.7%"}
{"smiles": "CCn1cc(C2NC(=O)c3cc(F)ccc3N2)c2cccc(Cl)c21", "note": "(centres undefined)", "growth": "10.8%"}
{"smiles": "CN(C)C/C=C/C(=O)Nc1cc2c(Nc3ccc(F)c(Cl)c3F)ncnc2cc1OCCOC(F)F", "growth": "4.26% (active)"}
{"smiles": "CC(=O)Nc1ccc2c(c1)/C(=C\\C=C/c1ccc([N+](C)(C)C)cc1)c1ccccc1-2", "growth": "63.6%"}
{"smiles": "c1ccc([P+](CCC[P+](c2ccccc2)(c2ccccc2)c2ccccc2)(c2ccccc2)c2ccccc2)cc1", "growth": "79.6%"}
{"smiles": "COc1ccc2c(c1)NC(=O)CN2c1nc(C)nc2ccccc12", "growth": "23.7%"}
{"smiles": "CCCCCC/C=C\\CCCCCCCCOc1ccc(CCOP(=O)(O)OCC[N+](C)(C)C)cc1", "growth": "54.1%"}
{"smiles": "O=C(Nc1ccc(I)cc1)c1cc([N+](=O)[O-])ccc1O", "growth": "18.8%"}
{"smiles": "NC(=O)c1c(NC(=O)c2ccc3c(c2)OCO3)sc2c1CCC(=O)C2", "growth": "-20.8% (active)"}
{"smiles": "O=C(CNC(=O)c1cccc2ccccc12)Nc1ccccc1Oc1ccccc1", "growth": "24.2%"}
{"smiles": "COC12CC(=O)C(C(C)=O)=C(O)C1(C)c1c(O)c(C)c(O)c(C(C)=O)c1O2", "note": "(centres undefined)", "growth": "75.3%"}
{"smiles": "O=S(=O)(NCCCNc1nccc(-c2c(-c3ccccc3)nc3sccn23)n1)c1ccc(F)cc1", "growth": "38.4%"}
{"smiles": "CCCCOc1nc2c(C)cccc2cc1C1CNC(=O)c2ccccc2N1", "note": "(centres undefined)", "growth": "39%"}
